Measured values reported in PubChem BioAssay AID620 (Sanford-Burnham Center for Chemical Genomics, 2007).
Screen size: about 87,000 compounds; about 360 (0.41%) were called active. Many of the other results were omitted from the sample, so actives are more common in it than they were. Unmarked numbers belong to inactive results. Cut-off read from the data, not from the text of the source: active = cytotoxicity above about 50%; inactive = the rest.

Assay: HT1080 cell viability loss – fluorescence readout (AID 620);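 note: cells exposed to compound overnight then 4 h with Alamar Blue; 0% = vehicle DMSO and 100% = killing control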
Settings: at 10 µM, active compounds read high
Molecule `CC1CCCN(S(=O)(=O)c2ccc(NC(=O)CN3CCN(C)CC3)cc2)C1` (configuration not stated) has a cytotoxicity of -6.1%.
In the case of `COc1ccc(S(=O)(=O)Nc2cc3c4c(oc3c3ccccc23)CC(C)(C)CC4=O)cc1`, the cytotoxicity is reported as -13.5%.
In the case of `CCN(CC)c1ccc(NC(=O)c2cc(OC)cc(OC)c2)c(C)c1`, the cytotoxicity is reported as 59.7% (active).
`CCCC(C)C1C(C#N)=C(N)Oc2cc(C)oc(=O)c21` (configuration not stated) gave a cytotoxicity of 0.8%.
With `CCOc1cc(/C=N/n2cnnc2)c(Br)cc1O` the cytotoxicity was 62.2% (active).
Work on `O=C(C1CC1)N1CCN=C1SCc1ccccc1` yielded a cytotoxicity of -4.5%.
Molecule `CCCSc1ccc2nc(NC(=O)OC)[nH]c2c1` has a cytotoxicity of 40%.
With `COc1cccc(C(=O)NCC(=O)N2CCC(C)CC2)c1` the cytotoxicity was 7.2%.
In the case of `COc1ccc(NC(=O)Cn2nnc(-c3ccccc3NC(=O)c3cccs3)n2)cc1`, the cytotoxicity is reported as -14.1%.
With `CCC(=O)Nc1ccc(NC(=O)c2cc3ccccc3o2)cc1` the cytotoxicity was -1.5%.
For `CCOC(=O)CSc1nc2c(c(=O)[nH]c(=O)n2C)n1C/C=C(/C)Cl`, the cytotoxicity was 12%.
`COC(=O)[C@@H]1C[C@@H]2CC[C@@H](O)C[C@@H]2N1Cc1ccc(-c2ccccc2)cc1` showed a cytotoxicity of 1.4%.
Molecule `CCn1c(SCC(=O)Nc2ccc3c(c2)OCCO3)nnc1-c1ccccn1` has a cytotoxicity of 37%.
`COc1cc(C(=O)Nc2nnc(CC(=O)N3CCOCC3)s2)cc(OC)c1OC` gave a cytotoxicity of -1%.
`O=[N+]([O-])/C(C(Cl)=C(Cl)Cl)=C(\Nc1ccc(F)cc1)n1cncn1` gave a cytotoxicity of 10.6%.
Work on `CC(=O)N1CCc2cc(C(=O)CN3CCCCC3)ccc21` yielded a cytotoxicity of -6.3%.
In the case of `CCN1CCN(C(=O)Cn2ncc3ccsc3c2=O)CC1`, the cytotoxicity is reported as -5.8%.
With `CC1CCCCC1NC(=O)CSc1nncs1` (configuration not stated) the cytotoxicity was -0.9%.
In the case of `O=S(=O)(c1ccccc1)N1CCN(S(=O)(=O)c2ccccc2)C1`, the cytotoxicity is reported as -4.1%.
In the case of `OC(CCN1CCCC1)(c1ccccc1)C1CCCCC1` (configuration not stated), the cytotoxicity is reported as -2.5%.
`Cc1ccc(S(=O)(=O)N2C(=S)SCC2(C)C)cc1` gave a cytotoxicity of 14.3%.
`CCSC1=C(C#N)C(c2ccc(C)s2)CC(=O)N1` (configuration not stated) showed a cytotoxicity of 0.8%.
In the case of `COc1ccc(OC)c(S(=O)(=O)Nc2cc(OC)c(Cl)cc2OC)c1`, the cytotoxicity is reported as 9.8%.
With `COc1cccc(N2CCN(C(=O)c3[nH]c(C)c(C(C)=O)c3C)CC2)c1` the cytotoxicity was 51% (active).
Work on `CN(C)/C=C(\C(=O)c1ccc(Cl)cc1)c1nnnn1-c1ccc(Cl)cc1` yielded a cytotoxicity of 5.8%.
`COc1ccc(NC(=O)C(CC(C)C)NC(=O)c2ccccc2C)cn1` (configuration not stated) showed a cytotoxicity of 0.6%.
`CCOC(=O)CSc1nc(-c2cccs2)nc2c1c(=O)n(C)c(=O)n2C` gave a cytotoxicity of 1.5%.
In the case of `Cc1cccc(NS(=O)(=O)c2cccc3cccnc23)n1`, the cytotoxicity is reported as 9%.
`COC(=O)c1cc2ccsc2n1CC(=O)N(C)c1ccccc1` gave a cytotoxicity of -3.5%.
With `Cc1nnc2sc(-c3cc4ccccc4o3)nn12` the cytotoxicity was 0.8%.
Molecule `CCOC(=O)c1ccccc1NC(=O)Nc1ccc(OC)c(OC)c1` has a cytotoxicity of -1.4%.
With `COc1ccc(C)cc1NC(=O)CNC(=O)Cn1ccc2ccccc2c1=O` the cytotoxicity was 7.1%.
`COc1cc(NC(=O)c2cccs2)c(C(=O)OCC(=O)NCc2ccccc2)cc1OC` showed a cytotoxicity of 9.6%.
For `Cn1cc(Cl)c(C(=O)N/N=C/c2ccc(OS(=O)(=O)c3ccccc3)cc2)n1`, the cytotoxicity was 6.3%.
For `O=C(c1ccccc1-c1ccccc1)N1CCCC1`, the cytotoxicity was 7.3%.
Work on `N#Cc1ccccc1Cn1c(=O)n(C2CCCC2)c(=O)c2ccccc21` yielded a cytotoxicity of 4.1%.
Work on `CCN1C(=C2C(=O)c3ccccc3C2=O)C=Cc2ccccc21` yielded a cytotoxicity of 12.1%.
`O=C(OCn1ncc(Br)c(Br)c1=O)c1ccccc1Cl` showed a cytotoxicity of 40%.
In the case of `COc1ccc(OC)c(Nc2cc(-c3ccccc3)nc(N)n2)c1`, the cytotoxicity is reported as 56.1% (active).
`CCn1ncc(C2=NOC(C(=O)NCCc3ccccc3)C2)c1C` (configuration not stated) showed a cytotoxicity of 4.4%.
Molecule `COc1ccc(CC(=O)N2CCN(C(=O)c3ccco3)CC2)cc1` has a cytotoxicity of 4.7%.
With `O=C(Nc1ccc(N2CCOCC2)c(Cl)c1)c1cc2ccccc2o1` the cytotoxicity was 89.6% (active).
For `O=C(O)CSCCc1ccccn1`, the cytotoxicity was 8.2%.
Molecule `CCOCc1nnc(NC(=O)c2ccc(OC)cc2)s1` has a cytotoxicity of 7.7%.
`COc1cccc(OCCSc2nnc3sc4ccccc4n23)c1` gave a cytotoxicity of 12.4%.
For `COC(=O)Nc1ccc(S(=O)(=O)N2CCCc3ccccc32)cc1`, the cytotoxicity was 53% (active).
With `COCc1[nH]nc2c1C(c1ccccc1Cl)C(C#N)=C(N)O2` (configuration not stated) the cytotoxicity was -4.4%.
With `CN1/C(=C\C(=O)c2ccco2)C(C)(C)c2ccccc21` the cytotoxicity was 9%.
Molecule `COc1ccc(OC)c(C2CC(=O)c3c([nH]c(C(=O)OC(C)C)c3C)C2)c1` (configuration not stated) has a cytotoxicity of 10.6%.
Molecule `CCc1cc(=O)oc2cc(OCC(=O)N(CC)CC)c(Cl)cc12` has a cytotoxicity of 2.2%.
Molecule `COc1ccc(S(=O)(=O)Cc2ccc(C(=O)NCc3ccc(F)cc3)o2)cc1` has a cytotoxicity of -10.5%.
Work on `O=C(Nc1ccccc1N1CCN(C(=O)c2ccc(Cl)cc2)CC1)c1cc2ccccc2o1` yielded a cytotoxicity of 1.6%.
In the case of `CCOc1ccccc1NS(=O)(=O)c1cccs1`, the cytotoxicity is reported as 56.5% (active).
With `CCOc1ccc(N(CC(=O)Nc2ccccc2C)S(=O)(=O)c2c(C)noc2C)cc1` the cytotoxicity was 54.9% (active).
`OC(CCCCN1CCCCC1)c1ccccc1` (configuration not stated) gave a cytotoxicity of -4.7%.
Molecule `O=C(Nc1ccccn1)C(=O)N1CCCCC1` has a cytotoxicity of 4.7%.
Work on `CC(=O)c1ccc(Oc2cc(C)nc(NCc3ccccc3)n2)cc1` yielded a cytotoxicity of -1%.
Work on `C=CCOn1c(C)c(C(C)=O)c2c3nonc3ccc21` yielded a cytotoxicity of 2.2%.
Work on `Cn1c(SCc2cc(=O)[nH]c3ccccc23)nnc1-c1ccc(Br)cc1` yielded a cytotoxicity of 6%.
For `COc1ccc2c(c1OC)C(=O)N1c3cccc(Cl)c3C(=O)OC21` (configuration not stated), the cytotoxicity was 14.4%.
With `CN(C(=O)c1cc2n(n1)C(C(F)(F)F)CC(c1ccco1)N2)c1ccccc1` (configuration not stated) the cytotoxicity was 56.4% (active).
With `CC(C)(C)N(Cc1ccccc1)C(=O)c1ccc2c(c1)OCCO2` the cytotoxicity was -6.6%.
`CCSc1nccc(-c2nn(-c3ccc(C)cc3)ccc2=O)n1` gave a cytotoxicity of 29%.
Work on `N#CC1=C(N)Oc2cc(O)ccc2C1c1ccccc1` (configuration not stated) yielded a cytotoxicity of -0.8%.
`COc1cc(CC(=O)NCc2ccc3c(c2)OCO3)cc(OC)c1OC` showed a cytotoxicity of 3.1%.
With `O=C(NCc1ccncc1)Nc1ccc(F)cc1` the cytotoxicity was 14.7%.
In the case of `COc1ccc(-c2c/c(=N\c3nc(-c4ccccc4)c(C)s3)c3ccccc3o2)cc1O`, the cytotoxicity is reported as 60% (active).
Work on `Cn1c(=O)[nH]c(=O)c2c1nc(CN1CCN(c3ccccc3F)CC1)n2CC(N)=O` yielded a cytotoxicity of -7.3%.
With `COc1cc(CNc2ccc(C)c(C)c2)cc(OC)c1OC` the cytotoxicity was 54.5% (active).
`Cc1cccc(OCC(=O)NCCN2CCOCC2)c1` showed a cytotoxicity of 5.4%.
For `Cc1cc(C)c2c(c1)cc(C)c1nnc(SCC(=O)Nc3cc(C)on3)n12`, the cytotoxicity was 20.3%.
For `COc1ccc(NC(=O)/C(Cl)=C(/Cl)S(=O)Cc2ccc(C)cc2)cn1` (configuration not stated), the cytotoxicity was 92.3% (active).
`Cc1cc(NC(=O)COc2ccccc2)n(-c2ccccc2)n1` showed a cytotoxicity of 7.7%.
For `Cc1cc(C)n(Cc2ccccc2F)c(=O)c1C#N`, the cytotoxicity was 4.8%.
In the case of `CCC(c1nnnn1C1CCCC1)N1CCN(c2ccccc2F)CC1` (configuration not stated), the cytotoxicity is reported as -20.4%.
With `CCn1c(SCC(=O)Nc2ccccc2)nc2c1c(=O)n(C)c(=O)n2C` the cytotoxicity was -1.6%.
With `CCn1c(SCC(=O)c2cc(C)n(-c3ccc(C(=O)OC)cc3)c2C)nnc1-c1cccnc1` the cytotoxicity was 69.6% (active).
In the case of `COc1ccc(NC(=O)/C(Cl)=C(/Cl)S(=O)(=O)Cc2ccccc2)cn1`, the cytotoxicity is reported as 79.3% (active).
With `CS(=O)(=O)c1nc(-c2ccccc2)cc(C(F)(F)F)n1` the cytotoxicity was 59.4% (active).
In the case of `COc1ccccc1-n1cnc2cc(NCc3ccccn3)ccc21`, the cytotoxicity is reported as -10%.
In the case of `CCOC(=O)c1c(C)sc2c1N(C(=O)CN1CCOCC1)c1cc(Cl)ccc1S2`, the cytotoxicity is reported as 12.4%.
`COc1ccc(OC)c(-n2nnnc2SCC(=O)Nc2ccc(C(=O)N3CCCCC3)cc2)c1` gave a cytotoxicity of -11.6%.
For `O=C(C1CCCN1S(=O)(=O)c1ccc(Cl)c(Cl)c1)N1CCCCC1` (configuration not stated), the cytotoxicity was -5%.
`Cc1nc(NC(C)C)c2oc3ccccc3c2n1` showed a cytotoxicity of -2.5%.
Work on `COC(=O)c1[nH]c2c(c1C)C(=O)CC(c1cc(OC)ccc1OC)C2` (configuration not stated) yielded a cytotoxicity of -2.1%.
For `COc1cc(C#N)ccc1OCC(=O)c1ccc2c(c1)OCCO2`, the cytotoxicity was -5.9%.
`CCc1nnc(NC(=O)Cn2nc(-c3ccccc3OC)ccc2=O)s1` showed a cytotoxicity of 10.1%.
For `COCCn1nnnc1C(c1ccc2ncccc2c1)N1CCN(c2ccccc2F)CC1` (configuration not stated), the cytotoxicity was -18.9%.
`O=C(Cn1c(CC(=O)N2CCCC2)nc2ccccc21)NCc1ccccc1` gave a cytotoxicity of 3%.
In the case of `O=C(Nc1cccc(-c2cc3ccccc3oc2=O)c1)c1ccc(Br)o1`, the cytotoxicity is reported as -1.6%.
`CCOc1ccc(-c2nc(S(=O)(=O)c3ccccc3)c(NCc3cccnc3)o2)cc1` showed a cytotoxicity of 0.3%.
For `COc1ccc(CCNc2nnc(Sc3nnnn3-c3ccccc3)s2)cc1OC`, the cytotoxicity was 57.2% (active).
For `COc1ccc(C2=NOC(C(=O)NCc3ccco3)C2)cc1OC` (configuration not stated), the cytotoxicity was 46.5%.
In the case of `CN(C)c1ccc(C(=O)C(O)c2ccccc2)cc1` (configuration not stated), the cytotoxicity is reported as -14%.
In the case of `COc1ccccc1C1CC(=O)Nc2cc3c(cc21)OCCO3` (configuration not stated), the cytotoxicity is reported as 52.2% (active).
With `CSc1cc(-c2ccccc2)n(Cc2ccccc2Cl)c(=O)c1C#N` the cytotoxicity was 57.5% (active).
With `COc1ccc(C2=NOC(C(=O)NCc3cccs3)C2)cc1OC` (configuration not stated) the cytotoxicity was 59.8% (active).
